Experimental data as given in PubChem BioAssay (NCATS).
Results filed as inconclusive are left out. A call without a number means that no potency is given here. A number with no mark means an inactive call. Activity calls are given as the source filed them. The call rests on the fitted dose curve; in most records, active means well fitted cell-killing curve with a large enough effect; inconclusive means small, poorly fitted or top-dose-only effect, or effect the other way; inactive means no such curve, though single readings can be large or run the other way. Residues, ends and D or L forms follow the SMILES beside them. *: point of attachment. Cbz = O=C(OCc1ccccc1)*

Columns and labels:
[1] = Quantitative High-Throughput drug screen in 47 multiple myeloma cell lines against the NCATS MIPE library collection: LP1_DSMZ cell viability assay (AID 1918982); further: nearly all actives have a fitted effect of over 35% in size
In short: (§1)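 MIPE 4.0 approved/investigational drugs; 500 cells/well; 48 h 37 °C humidified 5% CO2; CTG luminescence readout; DMSO = 100%, media = 0% viability.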

[2] = Quantitative High-Throughput drug screen in 47 multiple myeloma cell lines against the NCATS MIPE library collection: KMS28PE_JCRB cell viability assay (AID 1918983); further: nearly all actives have a fitted effect of over 35% in size
In short: as §1

[3] = Quantitative High-Throughput drug screen in 47 multiple myeloma cell lines against the NCATS MIPE library collection: L363_DSMZ cell viability assay (AID 1918984); further: nearly all actives have a fitted effect of over 40% in size
In short: as §1

[4] = Quantitative High-Throughput drug screen in 47 multiple myeloma cell lines against the NCATS MIPE library collection: OPM1_PLB cell viability assay (AID 1918989); further: nearly all actives have a fitted effect of over 40% in size
In short: as §1

[5] = Quantitative High-Throughput drug screen in 47 multiple myeloma cell lines against the NCATS MIPE library collection: SKMM1_PLB cell viability assay (AID 1919863); conditions: SKMM1 myeloma viability, CellTiter-Glo ATP, 48 h; viability: hits give low values; further: nearly all actives have a fitted effect of over 35% in size
In short: as §1

[6] = Quantitative High-Throughput drug screen in 47 multiple myeloma cell lines against the NCATS MIPE library collection: U266_ATCC cell viability assay (AID 1919864); further: nearly all actives have a fitted effect of over 35% in size
In short: as §1

[7] = Quantitative High-Throughput drug screen in 47 multiple myeloma cell lines against the NCATS MIPE library collection: XG6_PLB cell viability assay (AID 1919865); further: nearly all actives have a fitted effect of over 40% in size
In short: as §1

[8] = Quantitative High-Throughput drug screen in 47 multiple myeloma cell lines against the NCATS MIPE library collection: XG1_PLB cell viability assay (AID 1919866); further: nearly all actives have a fitted effect of over 35% in size
In short: as §1

[9] = Quantitative High-Throughput drug screen in 47 multiple myeloma cell lines against the NCATS MIPE library collection: VP6_DJ cell viability assay (AID 1919867); further: nearly all actives have a fitted effect of over 40% in size
In short: as §1

[10] = Quantitative High-Throughput drug screen in 47 multiple myeloma cell lines against the NCATS MIPE library collection: UTMC2_PLB cell viability assay (AID 1919868); conditions: CellTiter-Glo ATP luminescence, 48 h; viability (% of DMSO control): at 45.8 µM (top of the series); further: nearly all actives have a fitted effect of over 55% in size
In short: as §1

[11] = Quantitative High-Throughput drug screen in 47 multiple myeloma cell lines against the NCATS MIPE library collection: PE2_PLB cell viability assay (AID 1919869); further: nearly all actives have a fitted effect of over 35% in size
In short: as §1

[12] = Quantitative High-Throughput drug screen in 47 multiple myeloma cell lines against the NCATS MIPE library collection: PCM6_Riken cell viability assay (AID 1919870); further: nearly all actives have a fitted effect of over 30% in size
In short: as §1

[13] = Quantitative High-Throughput drug screen in 47 multiple myeloma cell lines against the NCATS MIPE library collection: RPMI8226_ATCC cell viability assay (AID 1919871); further: nearly all actives have a fitted effect of over 30% in size
In short: as §1

[14] = Quantitative High-Throughput drug screen in 47 multiple myeloma cell lines against the NCATS MIPE library collection: OPM2_DSMZ cell viability assay (AID 1919872); further: nearly all actives have a fitted effect of over 30% in size
In short: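 We plated 500 myeloma cells per well, pinned in MIPE 4.0 compounds, and incubated for 48 hours at 37C. ATP was then quantified with CellTiter-Glo, with DMSO and media-only wells defining 100% and 0%.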

[15] = Quantitative High-Throughput drug screen in 47 multiple myeloma cell lines against the NCATS MIPE library collection: KMS28BM_JCRB cell viability assay (AID 1919874); further: nearly all actives have a fitted effect of over 35% in size
In short: as §1

[16] = Quantitative High-Throughput drug screen in 47 multiple myeloma cell lines against the NCATS MIPE library collection: KMS34_JCRB cell viability assay (AID 1918985); further: nearly all actives have a fitted effect of over 40% in size
In short: as §1

[17] = Quantitative High-Throughput drug screen in 47 multiple myeloma cell lines against the NCATS MIPE library collection: OCIMY7_PLB cell viability assay (AID 1918987); conditions: OCI-MY7 myeloma viability, CellTiter-Glo ATP, 48 h; viability (% of DMSO): at 45.8 µM (top of the series); further: nearly all actives have a fitted effect of over 65% in size
In short: as §1

[18] = Quantitative High-Throughput drug screen in 47 multiple myeloma cell lines against the NCATS MIPE library collection: KMS11_JCRBsus cell viability assay (AID 1919873); further: nearly all actives have a fitted effect of over 50% in size
In short: as §1

[19] = Quantitative High-Throughput drug screen in 47 multiple myeloma cell lines against the NCATS MIPE library collection: OCIMY5_PLB cell viability assay (AID 1918988); further: nearly all actives have a fitted effect of over 65% in size
In short: as §1
Potency means the concentration at half of the fitted maximal effect.

SMILES | Potency [1] | Potency [2] | Potency [3] | Potency [4] | Potency [5] | Potency [6] | Potency [7] | Potency [8] | Potency [9] | Potency [10] | Potency [11] | Potency [12] | Potency [13] | Potency [14] | Potency [15] | viability [5] [%] | Potency [16] | Potency [17] | Potency [18] | Potency [19]
Cc1cnn(C)c1C(=O)Nc1cc(Nc2ccc3c(C=Cc4ccccn4)n[nH]c3c2)ccc1F | 20.9 µM (active) | 29.6 µM (active) | 4.69 µM (active) | 4.69 µM (active) | 20.9 µM (active) | 20.9 µM (active) | 5.9 µM (active) | 4.69 µM (active) | 10.5 µM (active) | 10.5 µM (active) | 2.64 µM (active) | 4.69 µM (active) | 26.4 µM (active) | 18.7 µM (active) | 20.9 µM (active) | – | – | – | – | –
C[C@H](NC(=O)Cc1cc(F)cc(F)c1)C(=O)N[C@H](C(=O)OC(C)(C)C)c1ccccc1 | inactive | inactive | inactive | inactive | – | inactive | inactive | inactive | – | – | inactive | inactive | – | inactive | inactive | 105 | – | – | – | –
COc1ccc(CCC(=O)c2c(O)cc(O[C@@H]3O[C@H](CO)[C@@H](O)[C@H](O)[C@@H]3O[C@@H]3O[C@@H](C)[C@H](O)[C@@H](O)[C@@H]3O)cc2O)cc1O | inactive | inactive | – | inactive | – | 8.33 µM (active) | 5.26 µM (active) | 7.43 µM (active) | 9.35 µM (active) | 9.35 µM (active) | – | 7.43 µM (active) | – | inactive | inactive | 101 | inactive | 10.5 µM (active) | inactive | –
CC(Oc1ccc(O)cc1)(P(=O)(O)O)P(=O)(O)O | inactive | – | inactive | – | – | – | inactive | inactive | inactive | – | 2.35 µM (active) | inactive | inactive | inactive | – | 108 | inactive | – | inactive | –
CN(N=O)C(=O)N[C@H]1C(O)OC(CO)[C@@H](O)[C@H]1O (some centres not stated) | inactive | – | inactive | inactive | – | – | inactive | inactive | – | – | inactive | inactive | inactive | – | inactive | – | – | inactive | – | –
C[C@H](O)[C@@H]1C(=O)N2C(C(=O)O)=C(S[C@@H]3CN[C@H](CNS(N)(=O)=O)C3)[C@@H](C)[C@@H]12 | inactive | inactive | – | – | – | – | – | inactive | inactive | inactive | – | inactive | – | inactive | inactive | 105 | inactive | – | inactive | –
CC(C)C[C@@H](C=O)NC(=O)[C@H](CC(C)C)NC(=O)[C@H](CC(C)C)NC(=O)OCc1ccccc1 (Cbz-Leu-Leu-Leu-aldehyde) | 0.662 µM (active) | – | 0.118 µM (active) | 0.296 µM (active) | 1.18 µM (active) | – | 0.105 µM (active) | 0.148 µM (active) | 0.132 µM (active) | 1.18 µM (active) | 0.209 µM (active) | 0.332 µM (active) | 0.833 µM (active) | 0.662 µM (active) | 0.235 µM (active) | – | 0.235 µM (active) | – | 0.264 µM (active) | 0.372 µM (active)
CCn1c(=O)c2c(nc(C=Cc3ccc(OC)c(OC)c3)n2C)n(CC)c1=O | inactive | inactive | – | – | – | – | – | inactive | – | inactive | 14.8 µM (active) | – | – | – | inactive | 123 | inactive | – | inactive | –
CC(C)(O)[C@H]1CC[C@@](C)([C@H]2[C@@H](O)C[C@@]3(C)[C@@H]4C[C@H](O[C@@H]5O[C@H](CO)[C@@H](O)[C@H](O)[C@@H]5O)[C@H]5C(C)(C)[C@@H](O[C@@H]6OC[C@@H](O)[C@H](O)[C@@H]6O)CC[C@@]56C[C@@]46CC[C@]23C)O1 | inactive | inactive | – | 16.6 µM (active) | – | – | – | inactive | – | inactive | – | inactive | inactive | inactive | inactive | – | inactive | – | inactive | –
C[C@]12C=CC(=O)N[C@@H]1CC[C@H]1[C@H]3CC[C@@H](C(=O)Nc4cc(C(F)(F)F)ccc4C(F)(F)F)[C@@]3(C)CC[C@@H]12 | inactive | 20.9 µM (active) | – | – | – | inactive | 16.6 µM (active) | 13.2 µM (active) | – | inactive | – | 4.69 µM (active) | – | 10.5 µM (active) | – | – | – | 16.6 µM (active) | inactive | 16.6 µM (active)
C[C@H]1C[C@H]2[C@@H]3CCC4=CC(=O)C=C[C@]4(C)[C@@H]3C(=O)C[C@]2(C)[C@@]1(O)C(=O)CO | inactive | inactive | – | inactive | – | – | inactive | inactive | 6.62 µM (active) | – | – | inactive | inactive | inactive | – | – | – | – | inactive | inactive
COc1ccc(S(=O)(=O)Nc2cc(-c3c(O)ccc4ccccc34)c(O)c3ccccc23)cc1 | 16.6 µM (active) | – | 2.64 µM (active) | 9.35 µM (active) | 20.9 µM (active) | – | 5.9 µM (active) | 5.26 µM (active) | 9.35 µM (active) | 16.6 µM (active) | 1.48 µM (active) | 5.26 µM (active) | 23.5 µM (active) | 11.8 µM (active) | 3.72 µM (active) | – | 10.5 µM (active) | 2.64 µM (active) | 3.32 µM (active) | 20.9 µM (active)
CC(=O)O[C@H]1C[C@@H]2CC[C@H]3[C@H]4C[C@H]([N+]5(C)CCCCC5)[C@@H](OC(C)=O)[C@@]4(C)CC[C@@H]3[C@@]2(C)C[C@H]1[N+]1(C)CCCCC1 | inactive | – | inactive | – | – | 23.5 µM (active) | inactive | inactive | – | – | – | inactive | inactive | inactive | inactive | 128 | inactive | – | inactive | –
